# High-throughput results: PubChem BioAssay, several laboratories
# In the library only some 3.9% were active in any assay of this set; here they are far more common.
# BoNT-A LC inh2 – BoNT/A light chain protease inhibitors, primary screen, biochemical, flow cytometry, MLPCN library. actives 0.17% (n = 360,000). inhibition, % at 10 µM. multiplex microsphere protease substrate cleavage. AID 588499, 2011
# Anthrax LF prot – Bacillus anthracis LF protease inhibitors, primary screen, biochemical, multiplex microsphere, MLPCN library. multiplex microsphere protease cleavage assay. Lethal factor (Bacillus anthracis), P15917. inhibition, % at 10 µM. actives 0.12% (n = 360,000)
# Target sequence (P15917 whole entry, looked up): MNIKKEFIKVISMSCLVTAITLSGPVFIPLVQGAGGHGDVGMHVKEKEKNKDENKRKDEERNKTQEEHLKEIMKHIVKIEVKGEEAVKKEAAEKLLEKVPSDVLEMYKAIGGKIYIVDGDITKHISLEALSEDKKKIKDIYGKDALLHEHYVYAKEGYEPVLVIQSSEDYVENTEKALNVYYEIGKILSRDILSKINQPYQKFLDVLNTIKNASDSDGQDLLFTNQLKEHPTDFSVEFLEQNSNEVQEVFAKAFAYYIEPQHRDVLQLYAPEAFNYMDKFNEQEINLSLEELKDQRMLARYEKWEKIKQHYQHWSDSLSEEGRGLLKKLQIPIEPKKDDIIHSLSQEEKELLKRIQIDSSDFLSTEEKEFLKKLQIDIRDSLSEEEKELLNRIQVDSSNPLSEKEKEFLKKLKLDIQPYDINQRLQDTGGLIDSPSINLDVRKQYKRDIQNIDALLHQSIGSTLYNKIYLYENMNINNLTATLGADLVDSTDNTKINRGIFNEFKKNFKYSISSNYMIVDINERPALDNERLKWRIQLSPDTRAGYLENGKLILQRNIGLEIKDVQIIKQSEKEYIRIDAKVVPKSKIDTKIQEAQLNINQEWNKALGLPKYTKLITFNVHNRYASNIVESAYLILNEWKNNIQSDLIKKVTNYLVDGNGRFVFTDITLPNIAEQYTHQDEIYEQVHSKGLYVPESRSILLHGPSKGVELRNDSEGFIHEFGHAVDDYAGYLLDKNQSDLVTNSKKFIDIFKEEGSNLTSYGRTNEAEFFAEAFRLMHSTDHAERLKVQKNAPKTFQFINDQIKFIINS
# Bead autofluor – flagged as autofluorescent in microsphere protease counterscreen; AID 624483; compound autofluorescence counterscreen, microsphere flow cytometry; stronger effect = higher value; fluorescence intensity (no concentration beside the values); actives 3.1% (n = 360,000); in the data active means fluorescence intensity above about 16000; inconclusive means no clear call, values can overlap the other calls
# CCHFV vOTU inh – CCHFV vOTU protease inhibitors, primary screen, biochemical, Pep-AMC substrate, fluorescence | Crimean-Congo hemorrhagic fever virus L polyprotein viral ovarian tumor (vOTU) protease … | inhibition, % at 11.5 µM | actives 0.55% (n = 370,000) | AID 651958, 2012; in the data active means inhibition above about 30%
# SARS 3CLpro inh – SARS-CoV 3CLpro protease inhibitors, primary screen, biochemical, quenched FRET | Replicase polyprotein 1ab (Severe acute respiratory syndrome coronavirus), P0C6X7 | recombinant SARS-CoV 3CLpro, quenched FRET peptide cleavage | inhibition, % at 6 µM | actives 0.14% (n = 290,000) | AID 1706, 2009; in the data active means inhibition above about 12%
# BoNT F protease – BoNT/F light chain protease inhibitors, primary screen, biochemical, flow cytometry, MLPCN library; Botulinum neurotoxin type F light chain protease (Clostridium botulinum); Multiplex microsphere protease cleavage assay; inhibition, % at 10 µM; actives 0.22% (n = 360,000); AID 588497, 2011; in the data active means inhibition above about 35%, passing the limit was not always enough; inconclusive means no clear call, values can overlap the other calls
# Numbers stand for hits; - = inactive; ? = inconclusive; . = no result given. Unless noted, no stated cut-off is given here; in the data, active means inhibition above about 30%; inconclusive means no clear call, values can overlap the other calls; inactive means below that.
SMILES,BoNT-A LC inh2,Anthrax LF prot,Bead autofluor,CCHFV vOTU inh,SARS 3CLpro inh,BoNT F protease
N#CCC[C@@H]1CC[C@]2(CCCN(Cc3ccc(Br)cc3)C2)O1,.,.,.,-,.,.
CCOC(=O)CSc1nc2cc(C(=O)NCc3ccco3)ccc2c(=O)n1C1CCCCC1,-,-,16581,.,-,-
N#Cc1nc(-c2ccco2)oc1N1CCN(c2ccccc2)CC1,-,-,-,-,-,-
Cc1nnc(N2CCCC(C(=O)NCc3ccccc3F)C2)c2nn(-c3ccccc3)c(C)c12 (centres undefined),-,-,-,-,-,-
CCCCn1c(SCC(=O)Nc2cc(C)[nH]n2)nc2ccsc2c1=O,-,-,18853,-,-,-
COc1ccc(NCC(=O)Nc2ccc(C#N)cc2)cc1Cl,-,-,22730,-,-,-
CCOC(=O)c1cccc(NC(=O)c2cccs2)c1,-,-,-,-,-,-
CCCCNC(=O)C[C@H]1C[C@@]2(C(=O)OC)C(=C[C@H](C(C)(C)C)O[C@@H]2C)N(Cc2cccc3ccccc23)C1=O,.,.,.,-,.,.
CS(=O)(=O)Nc1ccc(N2CCCCC2)c(Cl)c1,-,-,23555,-,-,-
C=CCn1c(SCc2nc3ccccc3[nH]2)nnc1-c1cccc(OC)c1,-,-,22532,-,-,-
Cc1ccc(Cn2c(C(=O)NCCCN3CCOCC3)cc3sccc32)cc1,-,-,24158,.,-,-
Cc1[nH]c2ccccc2c1/C=N/NC(=O)c1cccc(S(=O)(=O)Nc2ccccc2Cl)c1,35,-,-,-,-,-
NS(=O)(=O)c1ccc(N=Nc2c(O)[nH]c(=S)[nH]c2=O)cc1,-,-,-,-,-,-
COC(=O)[C@]12C[C@H](CC(=O)NCCC(C)C)C(=O)N(Cc3ccc(Cl)cc3Cl)C1=C[C@H](COCc1ccccc1)O[C@@H]2C,.,.,.,-,.,.
NC(=O)c1c(N)[nH]c(C(=O)c2ccccc2)c1-c1ccc(Cl)cc1Cl,.,.,.,-,.,.
COC(=O)C1CN(Cc2ccc(OC)cc2)CCS(=O)(=O)N1Cc1cn(Cc2ccc(OC)cc2)nn1 (centres undefined),.,.,.,-,.,.
CC[C@H](CCCCCCCn1ccc2ccccc21)CCC(=O)N(c1ccccc1)c1ccccc1,.,.,.,-,.,.
C=CCn1c(=NC(=O)c2ccc(S(=O)(=O)N3CCc4ccccc4C3)cc2)sc2cc(S(N)(=O)=O)ccc21,-,-,-,-,-,-
C=CCn1c(SCCOc2ccc(OC)cc2)nnc1C(CO)NC(=O)c1ccc(OC)cc1 (centres undefined),-,-,16235,-,-,-
CC(C(=O)NCC1CCCO1)N(C(=O)c1snc(C(N)=O)c1N)c1ccccc1 (centres undefined),-,-,23246,-,-,-
CSc1nc2ccccc2n1C(=O)Oc1ccccc1,-,-,20058,-,-,-
COC(=O)n1c(=O)oc2ccc(S(=O)(=O)N3CCCCC3)cc21,-,-,-,-,-,-
C=CCOC(=O)N1CCN(C(=O)c2ccc3nc(C)n(C4CCCC4)c3c2)CC1,.,.,.,-,.,.
CC(C)CCN1C(=O)COc2ccccc2C1c1nnnn1-c1ccc2c(c1)OCCO2 (centres undefined),.,.,.,-,.,.
Cc1ccc(OCC2Cn3c(nc4c3c(=O)[nH]c(=O)n4C)O2)cc1 (centres undefined),-,-,20012,-,-,-
SMILES,BoNT-A LC inh2,Anthrax LF prot,Bead autofluor,CCHFV vOTU inh,SARS 3CLpro inh,BoNT F protease
O=C(Nc1c(C(=O)N2CCOCC2)cnn1-c1ccccc1)c1ccccc1,-,-,-,-,-,-
CCOC(=O)c1sc(NC(=O)C2C3C=CC(C3)C2C(=O)O)nc1C (centres undefined),-,-,23393,-,-,-
CCc1noc(C)c1C(=O)N(C)CC(=O)Nc1ccc(Cl)c(Cl)c1,-,-,-,-,.,-
COc1ccc(C2C(=O)N(C3CCCCC3)CC(=O)N2C2CCCC2)cc1 (centres undefined),-,-,-,-,-,-
CCCOc1ccc(C2C(=O)N(C3CCCCC3)CC(=O)N2C2CC2)cc1OC (centres undefined),-,-,20615,-,-,-
CCc1cc2c(=O)c(-c3nc4ccccc4n3C)c(COCC(=O)O)oc2cc1OC(=O)C(C)(C)C,-,-,17668,-,-,-
COC(=O)[C@]12C[C@H](CC(=O)NCc3ccc(OC)c(OC)c3)C(=O)N(Cc3ccccc3)C1=C[C@H](COCc1ccccc1)O[C@@H]2C,.,.,.,-,.,.
Clc1ccccc1-c1nn2c(-c3cc(-c4ccccc4)n[nH]3)nnc2s1,.,.,.,-,.,.
